Records with an inconclusive call do not appear. Activity calls are given as the source filed them. Unless noted, the call rests on the fitted dose curve; in most records, active means well fitted curve in the direction sought with a large enough effect in the repeat runs; inconclusive means weak or mixed curves; inactive means no such curve, though single readings can be large; an effect the other way counts as inactive or inconclusive.
Key:
[1] = qHTS assay for small molecules that induce genotoxicity in human embryonic kidney cells expressing luciferase-tagged ATAD5 (AID 651632); further: nearly all actives have a fitted effect of over 15% in size
Procedure, shortened: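 ATAD5-luc HEK293T, 2,000 cells/well; cpd or DMSO pin-transferred; 16 hr, 37C/5% CO2; Amplite 30 min RT; luminescence.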

[2] = qHTS assay for small molecule agonists of the p53 signaling pathway - cell viability (AID 651633; calls by dose curve;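 further: p53RE-bla HCT reporter cells with a stable beta-lactamase p53 reporter; series mostly up to about 83 µM; nearly all actives have a fitted effect of over 30% in size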)
Procedure, shortened: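 Viability counter-read: CellTiter-Glo luminescence (30 min, room temperature) in the same p53RE-bla plates. These plates had been exposed to compounds for 16 h at 37 C.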

[3] = qHTS assay for small molecules that induce genotoxicity in human embryonic kidney cells expressing luciferase-tagged ATAD5 - cell viability (AID 651634; calls by dose curve; further: nearly all actives have a fitted effect of over 25% in size)
Procedure, shortened: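 Fluorescence from CellTiter-Fluor, reporting protease activity within live cells, served as the viability read-out. HEK293T cells carrying luciferase-tagged ATAD5 had been treated with compound for 15.5 hr at 37C.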

[4] = qHTS assay for small molecule disruptors of the mitochondrial membrane potential - cell viability (AID 720634; calls by dose curve;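 further: human HepG2 liver cancer cells; series mostly up to about 83 µM; nearly all actives have a fitted effect of over 20% in size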)
Procedure, shortened: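 Cells: HepG2, 2,000/well, attached overnight. Compound 1 hr, 37 C/5% CO2. +m-MPI dye, +CellTiter-Glo 30 min RT. Readout: luminescence (ATP).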

[5] = qHTS assay to test for compound auto fluorescence at 590 nm (red) in HepG2 cells (AID 720674)
Procedure, shortened: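 1 hr compound incubation on HepG2 cells, 37 C, 5% CO2; plate read ex 540 nm / em 590 nm; intensities reported as Rose Bengal sodium equivalents.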

[6] = qHTS assay to test for compound auto fluorescence at 535 nm (green) in HepG2 cells (AID 720675)
[7] = qHTS assay to test for compound auto fluorescence at 460 nm (blue) in HEK293 cells (AID 720678)
Procedure, shortened: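 Measured: blue fluorescence (Ex 405/Em 460 nm) of compound-treated HEK293 cells, incubated overnight at 37C with 5% CO2 and scaled to triamterene equivalents.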

[8] = qHTS assay to test for compound auto fluorescence at 590 nm (red) in HEK293 cells (AID 720679)
Procedure, shortened: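 Using HEK293 cells at 2,000 per well, the screen added 23 nL of each compound after cell attachment and incubated overnight (37C, 5% CO2). The plate reader then captured red-label fluorescence, Ex/Em 540/590nm.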

[9] = qHTS assay to test for compound auto fluorescence at 535 nm (green) in HEK293 cells (AID 720680)
[10] = qHTS assay to test for compound auto fluorescence at 460 nm (blue) in HEK293 cell free culture (AID 720681)
Procedure, shortened: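 Blue fluorescence (Ex 405/Em 460 nm, triamterene-equivalent) was read immediately after pin transfer of compound or DMSO into medium (DMEM, 10% FBS) without cells.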

[11] = qHTS assay to test for compound auto fluorescence at 535 nm (green) in HEK293 cell free culture (AID 720682)
Procedure, shortened: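 Each library compound, or DMSO control, is added by pintool to medium alone, comprising DMEM and 10% FBS. Emission at 535 nm following 485 nm excitation is quantified against fluorescein.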

[12] = qHTS assay to test for compound auto fluorescence at 590 nm (red) in HEK293 cell free culture (AID 720683)
Procedure, shortened: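 Red-channel autofluorescence of compounds in culture medium (DMEM, 10% FBS), no cells, measured at 540/590 nm. Rose Bengal sodium is the reference fluorophore for equivalence.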

[13] = qHTS assay to test for compound auto fluorescence at 590 nm (red) in HepG2 cell free culture (AID 720684)
Procedure, shortened: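 Plate contents were MEM with 10% FBS plus test compound or DMSO, no cells. Fluorescence was recorded with 540 nm excitation and 590 nm emission.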

[14] = qHTS assay to test for compound auto fluorescence at 460 nm (blue) in HepG2 cell free culture (AID 720685)
Procedure, shortened: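 Compound (23 nL) or DMSO pinned into cell-free MEM with 10% FBS; blue fluorescence read at 405/460 nm excitation/emission, expressed as auto-fluorescence equivalency to triamterene.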

[15] = qHTS assay to test for compound auto fluorescence at 535 nm (green) in HepG2 cell free culture (AID 720686)
[16] = qHTS assay to test for compound auto fluorescence at 460 nm (blue) in HepG2 cells (AID 720687)
Procedure, shortened: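 Blue-channel autofluorescence (Ex/Em 405/460 nm, triamterene-equivalent) was measured after 1 hr compound exposure at 37 C, 5% CO2. Cells were HepG2, plated overnight at 37 C in MEM plus 10% FBS.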

[17] = qHTS assay for small molecule agonists of the p53 signaling pathway (AID 651631; calls by dose curve; further: nearly all actives have a fitted effect of over 15% in size)
Procedure, shortened: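 Beta-lactamase reporter activity under p53 response elements was quantified in HCT-116 cells by FRET fluorescence, following 16 h incubation with test compounds at 37 °C and 2 h substrate development at room temperature.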

[18] = target: Glucocorticoid receptor (Homo sapiens) (UniProt P04150); test: qHTS assay to identify small molecule agonists of the glucocorticoid receptor (GR) signaling pathway (AID 720691; active means well fitted activation curve with a large enough effect in the signal ratio in the repeat runs, not every such curve was filed as active; the % refers to the signal ratio)
Sequence of Glucocorticoid receptor (Homo sapiens) (P04150 whole entry, looked up): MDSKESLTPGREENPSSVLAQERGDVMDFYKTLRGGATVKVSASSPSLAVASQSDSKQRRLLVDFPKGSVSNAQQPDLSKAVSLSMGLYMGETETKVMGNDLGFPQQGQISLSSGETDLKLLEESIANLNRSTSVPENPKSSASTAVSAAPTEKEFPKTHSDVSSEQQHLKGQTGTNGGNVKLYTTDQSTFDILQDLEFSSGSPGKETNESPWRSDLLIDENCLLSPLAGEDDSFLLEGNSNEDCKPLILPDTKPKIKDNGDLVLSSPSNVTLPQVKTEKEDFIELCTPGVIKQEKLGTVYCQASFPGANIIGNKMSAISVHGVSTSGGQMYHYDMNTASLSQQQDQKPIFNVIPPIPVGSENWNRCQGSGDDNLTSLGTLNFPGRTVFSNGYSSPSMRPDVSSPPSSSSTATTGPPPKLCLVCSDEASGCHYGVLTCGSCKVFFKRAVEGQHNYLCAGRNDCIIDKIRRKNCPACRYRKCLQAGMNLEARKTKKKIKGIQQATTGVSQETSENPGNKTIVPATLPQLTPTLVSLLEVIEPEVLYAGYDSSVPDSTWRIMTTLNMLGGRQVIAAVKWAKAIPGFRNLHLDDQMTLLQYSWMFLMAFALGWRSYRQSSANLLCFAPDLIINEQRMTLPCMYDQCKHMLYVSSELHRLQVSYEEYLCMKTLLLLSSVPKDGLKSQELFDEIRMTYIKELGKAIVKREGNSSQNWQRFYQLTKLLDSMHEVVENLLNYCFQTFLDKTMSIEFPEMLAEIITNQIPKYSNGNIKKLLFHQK
Procedure, shortened: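 Fluorescence intensity from LiveBLAzer B/G FRET substrate (2 h, room temperature) reports beta-lactamase expression driven by the glucocorticoid response element in GR-bla HeLa cells after 18 h compound exposure at 37 C.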

[19] = target: Glucocorticoid receptor (Homo sapiens) (UniProt P04150); test: qHTS assay to identify small molecule antagonists of the glucocorticoid receptor (GR) signaling pathway (AID 720692; active means well fitted inhibition curve with a large enough effect in the signal ratio in the repeat runs, not every such curve was filed as active; the % refers to the signal ratio; further: potency means the concentration at half of the fitted maximal effect)
Procedure, shortened: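 HeLa GR-bla cells; cmpd + dex 5 nM final, 18 h 37 C; LiveBLAzer B/G FRET substrate 2 h RT; fluorescence intensity read. Antagonist mode, qHTS.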

[20] = qHTS assay for small molecule disruptors of the mitochondrial membrane potential (AID 720635); further: potency means the concentration at half of the fitted maximal effect
Procedure, shortened: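 Mitochondrial membrane potential tracked with Mito-MPS dye, red aggregates (ex 540/em 590 nm) against green monomers (ex 490/em 535 nm). Compound treatment 1 hr at 37C, dye 30 min in HepG2.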

Measured: Potency

CC[N+](CC)(CC(=O)Nc1c(C)cccc1C)Cc1ccccc1
inactive: [1] | [2] | [3] | [4] | [5] | [6] | [7] | [8] | [9] | [10] | [11] | [12] | [13] | [14] | [15] | [16]

NC1CCCCC1N (stereo unspecified)
inactive: [17] | [2] | [3] | [5] | [6] | [7] | [8] | [9] | [10] | [11] | [12] | [13] | [14] | [15] | [16] | [18] | [19]

CCN(CC)CCNC(=O)c1ccc(N)cc1
inactive: [1] | [2] | [3] | [4] | [5] | [6] | [7] | [8] | [9] | [10] | [11] | [12] | [13] | [14] | [15] | [16]
active: [20] 13.3 µM

C=CC(C)(C)C
inactive: [17] | [1] | [2] | [3] | [4] | [5] | [6] | [7] | [8] | [9] | [10] | [11] | [12] | [13] | [14] | [15] | [16] | [18] | [19]

CN=C(NC#N)NCCSCc1nc[nH]c1C
inactive: [1] | [3] | [4] | [20] | [5] | [6] | [7] | [8] | [9] | [10] | [11] | [12] | [13] | [14] | [15] | [16]

CN1Cc2c(N)cccc2C(c2ccccc2)C1 (stereo unspecified)
inactive: [1] | [3] | [4] | [20] | [5] | [6] | [7] | [8] | [9] | [10] | [11] | [12] | [13] | [14] | [15] | [16] | [18] | [19]

COc1c(Cl)ccc(Cl)c1C(=O)O
inactive: [1] | [2] | [3] | [4] | [20] | [5] | [6] | [7] | [8] | [9] | [10] | [11] | [12] | [13] | [14] | [15] | [16]

Cc1ncc(CO)c(CO)c1O
inactive: [17] | [2] | [3] | [4] | [20] | [5] | [6] | [7] | [8] | [9] | [10] | [11] | [12] | [13] | [14] | [15] | [16]

CC(C)(CO)CO
inactive: [17] | [1] | [2] | [3] | [4] | [5] | [6] | [7] | [8] | [9] | [10] | [11] | [12] | [13] | [14] | [15] | [16] | [18] | [19]

CC(C=O)Cc1ccc(C(C)(C)C)cc1 (stereo unspecified)
inactive: [1] | [2] | [3] | [4] | [5] | [6] | [7] | [8] | [9] | [10] | [11] | [12] | [13] | [14] | [15] | [16] | [18] | [19]
active: [20] 61.1 µM

C[n+]1ccn(CCO)c1
inactive: [1] | [2] | [3] | [4] | [20] | [5] | [6] | [7] | [8] | [9] | [10] | [11] | [12] | [13] | [14] | [15] | [16] | [18] | [19]

COc1cc(NC(=O)CC(C)=O)c(OC)cc1Cl
active: [19] 54.9 µM
inactive: [1] | [2] | [3] | [4] | [20] | [5] | [6] | [7] | [8] | [9] | [10] | [11] | [12] | [13] | [14] | [15] | [16] | [18]

O=c1n(CCCN2CCN(c3cccc(Cl)c3)CC2)nc2ccccn12
inactive: [17] | [2] | [3] | [4] | [20] | [5] | [6] | [7] | [8] | [9] | [10] | [11] | [12] | [13] | [14] | [15] | [16]

CS(=O)(=O)c1ccc(Cl)cc1
inactive: [2] | [3] | [4] | [20] | [5] | [6] | [7] | [8] | [9] | [10] | [11] | [12] | [13] | [14] | [15] | [16] | [18] | [19]

CC(CN1c2ccccc2Sc2ccccc21)N(C)C (stereo unspecified)
inactive: [1] | [2] | [3] | [4] | [5] | [6] | [7] | [8] | [9] | [10] | [11] | [12] | [13] | [14] | [15] | [16]

CO[Si](CCCNCCN)(OC)OC
inactive: [1] | [2] | [3] | [4] | [20] | [5] | [6] | [7] | [8] | [9] | [10] | [11] | [12] | [13] | [14] | [15] | [16]
